Data as given in PubChem BioAssay.
For some assays here: Potency and affinity values are given separately. Activity calls are given as the source filed them.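 How the source made its calls, unless noted: active means calcium signal ratio cut to more than 3 SD under the fully stimulated control mean yet still positive, in both repeats and the primary screen; inactive means the rest.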

Tests used:
[1] = tested on: TRPC4 beta (transient receptor potential cation channel C4), mouse; experiment: activators of mouse TRPC4 channel, confirmation, cell-based, Fluo4 calcium, HEK293 TRPC4beta/mu-opioid, duplicates, 10 µM (AID 2426;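 active means fluorescence ratio normalized to control raised more than 50% in primary screen plus both repeat runs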;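 on activation: percent rise of integrated ratio over buffer wells lacking compound which define 0%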); conditions: Fluo4 calcium fluorescence, at 10 µM; stronger effect = higher value
[2] = tested on: transient receptor potential cation channel C4 beta (TRPC4), mouse; experiment: activators of mouse TRPC4 channel, confirmation, cell-based, second round, Fluo4, HEK293 TRPC4beta/mu-opioid, 1 µM (AID 2461;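 active means primary screen active and over 50% activation in each of two duplicate runs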;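 on activation: 0% = wells without test compound as baseline of integrated fluorescence ratio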); conditions: Fluo4 calcium fluorescence, at 1 µM; stronger effect = higher value
[3] = tested on: TRPC4 (transient receptor potential cation channel C4 beta), mouse; experiment: positive allosteric modulators of mouse TRPC4, confirmation, cell-based, second round, Fluo-4, HEK293 TRPC4beta/mu-opioid, 1 µM (AID 2554;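 active means primary screen hit whose fluorescence ratio, in both repeats, exceeds the weak agonist control mean by 3 SD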); conditions: DAMGO EC20, Fluo-4 calcium flux, at 1 µM; stronger effect = higher value
[4] = tested on: TRPC4 beta (transient receptor potential cation channel C4), mouse; experiment: positive allosteric modulators of mouse TRPC4, confirmation, cell-based, Fluo-4, HEK293 TRPC4beta/mu-opioid (AID 2555;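 active means primary screen hit whose calcium fluorescence ratio, in both repeats, exceeds the weak agonist control mean by 3 SD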); conditions: DAMGO EC20, Fluo-4 calcium flux, at 10 µM; stronger effect = higher value
[5] = biological target: Short transient receptor potential channel 4 (Mus musculus) (UniProt Q9QUQ5); experiment: inhibitors of mouse TRPC4 channel, confirmation, cell-based, Fluo4, HEK293 TRPC4beta/mu-opioid (AID 2636;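 active means calcium signal cut by more than 3 SD below the full-agonist control yet still positive, in both repeats and the earlier primary screen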); conditions: DAMGO, Fluo4 calcium flux, at 10 µM; stronger effect = higher value
[6] = biological target: Short transient receptor potential channel 4 (Mus musculus) (UniProt Q9QUQ5); experiment: inhibitors of mouse TRPC4 channel, confirmation, cell-based, second round, Fluo4, HEK293 TRPC4beta/mu-opioid, 1 µM (AID 2637); conditions: Fluo4 calcium flux, DAMGO, at 1 µM; stronger effect = higher value
[7] = biological target: Short transient receptor potential channel 4 (Mus musculus) (UniProt Q9QUQ5); experiment: mouse TRPC4 channel activators, dose response, cell-based, HEK293 TRPC4/mu-opioid, Fluo-4 calcium (AID 434937;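 active means primary screen activator hit with a dose response curve and TRPC4 channel activation at any tested dose; inactive means no activation, no dose response, or not a primary hit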)
[8] = biological target: Short transient receptor potential channel 4 (Mus musculus) (UniProt Q9QUQ5); experiment: TRPC4 positive allosteric modulators, dose response, cell-based, HEK293 TRPC4/mu-opioid, Fluo-4 calcium, EC20 DAMGO (AID 434941;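 active means earlier screen potentiator hit that boosts the TRPC4 ion channel at some dose, with a dose response; inactive means no potentiation, no dose response, or not a prior hit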;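 further: calcium entry triggered by an EC20 dose of DAMGO at the co-expressed mu-opioid receptor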)
[9] = biological target: Short transient receptor potential channel 4 (Mus musculus) (UniProt Q9QUQ5); experiment: mouse TRPC4 channel inhibitors, dose response, cell-based, HEK293 TRPC4/mu-opioid, Fluo-4 calcium (AID 434942;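 active means primary screen inhibitor hit that blocks the TRPC4 channel at some tested dose, yielding a dose curve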)
[10] = biological target: Short transient receptor potential channel 6 (Mus musculus) (UniProt Q61143); experiment: inhibition of mouse TRPC6 channel, confirmation, selectivity assay for TRPC4 inhibitor project, cell-based, HEK293, membrane potential dye, duplicate (AID 434948;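 active means active in primary screen and both duplicates, each dropping signal beyond three positive-control SD with fluorescence still positive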); conditions: HEK293 TRPC6, membrane potential dye fluorescence, at 10 µM; inhibition: stronger effect = higher value, stimulated with maximal-effect acetylcholine unless noted; outcome: stimulated with maximal-effect acetylcholine unless noted
[11] = biological target: Short transient receptor potential channel 6 (Mus musculus) (UniProt Q61143); experiment: activation of mouse TRPC6 channel, confirmation, selectivity assay for TRPC4 activator project, cell-based, HEK293, membrane potential dye, duplicate (AID 434950;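 active means membrane potential signal rise above negative control mean plus 3 SD in both duplicates, also active in the earlier TRPC4 screen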;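 on activation: 0% = buffer only wells and 100% = acetylcholine maximal-effect wells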); conditions: HEK293 TRPC6, membrane potential fluorescence, at 10 µM; stronger effect = higher value
[12] = biological target: Short transient receptor potential channel 6 (Mus musculus) (UniProt Q61143); experiment: TRPC6 potentiation by TRPC4 potentiator hits, confirmation, selectivity assay for TRPC4 potentiator project, HEK293 cells, membrane potential dye, duplicate (AID 434952;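 active means compound raising the membrane signal above positive-control mean plus 3 SD in both repeats, and a primary screen hit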); conditions: HEK293 TRPC6, membrane potential dye fluorescence, at 10 µM; maximal acetylcholine added after compound unless noted
[13] = biological target: Short transient receptor potential channel 4 (Mus musculus) (UniProt Q9QUQ5); experiment: calcium flux activators in TRPC4/5HT1a cells, counter-screen for TRPC4 activator project, cell-based, second counter screen, HEK293 TRPC4/5HT1a, Fluo-4 (AID 434977;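 active means calcium signal rise above buffer-control mean plus 5 SD in both duplicates, and also a hit in the primary screen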;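 on activation: plate controls were assay buffer for no effect and maximal serotonin response for full effect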); conditions: Fluo-4 calcium flux, at 10 µM; stronger effect = higher value
[14] = calcium flux inhibitors in TRPC4/5HT1a cells, confirmation, counter-screen for TRPC4 inhibitor project, cell-based, second counter screen, HEK293 TRPC4/5HT1a, Fluo-4 (AID 434978;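 active means primary screen active whose calcium signal fell more than 3 SD beyond the full-serotonin control mean in both duplicate plates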;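 on outcome: serotonin given first at submaximal then at maximal dose after compound preincubation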); conditions: Fluo-4 calcium flux, at 10 µM; inhibition: stronger effect = higher value, serotonin added to trigger calcium flux unless noted; outcome: serotonin added to trigger calcium flux unless noted
[15] = tested on: TRPC4 (mouse), co-expressed with 5HT1a in HEK293; experiment: calcium flux potentiators in TRPC4/5HT1a cells, confirmation, counter-screen for TRPC4 potentiator project, cell-based, second counter screen, HEK293 TRPC4/5HT1a, Fluo-4 (AID 434979;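 active means signal rise over 3 SD above mean of control wells given weak agonist, in both repeats and first screen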); conditions: Fluo-4 calcium flux, at 10 µM; outcome: serotonin added at its EC20 dose unless noted; potentiation: stronger effect = higher value, serotonin added at its EC20 dose unless noted
[16] = calcium flux activation in mu-opioid HEK293 cells, confirmation, counter-screen for TRPC4 activator project, cell-based, HEK293 mu-opioid receptor line (AID 449723;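 active means hit in primary screen, with calcium signal over 5 SD above buffer well mean in both duplicates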;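 further: counter screen cells carry the mu-opioid receptor alone and lack TRPC4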); conditions: Fluo-4 calcium fluorescence, at 10 µM; stronger effect = higher value
[17] = calcium flux enhancement in mu-opioid HEK293 cells, confirmation, counter-screen for TRPC4 allosteric potentiator project, cell-based, HEK293 mu-opioid receptor line (AID 449724;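 active means calcium signal rise more than 3 SD above the low-dose agonist control mean, in both duplicate plates and the primary screen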); conditions: Fluo-4 calcium flux, at 10 µM; compound added before EC20 DAMGO stimulus unless noted

Short transient receptor potential channel 4 (Mus musculus), sequence (Q9QUQ5 whole entry, looked up): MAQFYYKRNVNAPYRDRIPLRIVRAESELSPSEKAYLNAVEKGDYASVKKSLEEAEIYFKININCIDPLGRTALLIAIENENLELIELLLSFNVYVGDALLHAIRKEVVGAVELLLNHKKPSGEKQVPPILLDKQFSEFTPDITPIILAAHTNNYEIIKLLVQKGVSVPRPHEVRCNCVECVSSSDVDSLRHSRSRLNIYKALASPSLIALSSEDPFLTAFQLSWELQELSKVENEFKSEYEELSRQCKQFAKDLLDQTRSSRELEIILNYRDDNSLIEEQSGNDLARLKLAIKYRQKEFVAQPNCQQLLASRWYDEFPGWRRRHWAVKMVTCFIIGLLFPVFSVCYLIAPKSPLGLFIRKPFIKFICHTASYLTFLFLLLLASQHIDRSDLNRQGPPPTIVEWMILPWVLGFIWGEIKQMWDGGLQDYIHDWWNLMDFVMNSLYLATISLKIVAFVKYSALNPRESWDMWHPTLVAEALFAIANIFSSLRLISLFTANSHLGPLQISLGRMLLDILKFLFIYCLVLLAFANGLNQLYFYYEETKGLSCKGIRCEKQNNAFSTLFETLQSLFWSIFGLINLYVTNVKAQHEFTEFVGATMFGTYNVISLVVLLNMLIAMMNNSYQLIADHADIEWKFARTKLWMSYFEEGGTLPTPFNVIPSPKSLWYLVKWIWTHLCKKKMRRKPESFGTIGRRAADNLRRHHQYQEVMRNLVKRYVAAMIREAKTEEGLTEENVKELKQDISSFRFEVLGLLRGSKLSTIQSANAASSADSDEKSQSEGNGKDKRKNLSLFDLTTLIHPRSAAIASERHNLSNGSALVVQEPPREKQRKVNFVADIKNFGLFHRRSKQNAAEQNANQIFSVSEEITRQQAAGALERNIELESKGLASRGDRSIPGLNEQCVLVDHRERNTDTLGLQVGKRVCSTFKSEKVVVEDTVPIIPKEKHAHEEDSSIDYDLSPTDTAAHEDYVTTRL
Short transient receptor potential channel 6 (Mus musculus), sequence (Q61143 whole entry, looked up): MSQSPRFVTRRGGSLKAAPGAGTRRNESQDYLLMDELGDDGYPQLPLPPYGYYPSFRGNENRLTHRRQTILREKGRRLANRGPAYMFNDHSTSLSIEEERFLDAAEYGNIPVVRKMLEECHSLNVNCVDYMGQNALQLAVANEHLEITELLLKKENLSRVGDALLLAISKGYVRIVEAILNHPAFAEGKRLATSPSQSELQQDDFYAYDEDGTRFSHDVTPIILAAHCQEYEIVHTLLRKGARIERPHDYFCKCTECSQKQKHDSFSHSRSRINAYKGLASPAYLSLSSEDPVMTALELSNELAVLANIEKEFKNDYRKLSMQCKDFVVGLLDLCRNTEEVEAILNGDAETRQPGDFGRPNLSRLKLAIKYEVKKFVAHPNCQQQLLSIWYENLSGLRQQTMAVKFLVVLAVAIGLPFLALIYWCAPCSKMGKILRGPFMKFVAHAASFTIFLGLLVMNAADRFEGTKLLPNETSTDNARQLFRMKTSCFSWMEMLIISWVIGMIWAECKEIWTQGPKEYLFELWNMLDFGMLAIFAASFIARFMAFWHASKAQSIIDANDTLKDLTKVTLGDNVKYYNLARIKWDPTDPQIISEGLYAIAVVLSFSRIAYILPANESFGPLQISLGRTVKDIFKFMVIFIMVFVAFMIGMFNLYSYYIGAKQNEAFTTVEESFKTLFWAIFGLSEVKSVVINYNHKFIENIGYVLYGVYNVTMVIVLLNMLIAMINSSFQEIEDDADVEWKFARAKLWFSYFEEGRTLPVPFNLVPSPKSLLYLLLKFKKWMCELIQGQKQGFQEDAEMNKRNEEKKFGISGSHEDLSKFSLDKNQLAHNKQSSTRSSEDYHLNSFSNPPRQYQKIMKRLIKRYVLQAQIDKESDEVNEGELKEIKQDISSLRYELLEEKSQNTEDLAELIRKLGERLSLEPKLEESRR

SMILES: O=[N+]([O-])c1ccc(N2CCNCC2)cc1N1CCCCCC1
- outcome [1]: inactive
- outcome [2]: inactive
- outcome [3]: inactive
- outcome [4]: inactive
- outcome [5]: inactive
- outcome [6]: inactive
- outcome [7]: inactive
- outcome [8]: inactive
- outcome [9]: inactive
- outcome [10]: inactive
- outcome [11]: inactive
- outcome [12]: inactive
- outcome [13]: inactive
- outcome [14]: inactive
- potentiation [15]: 13.3% (active)
- outcome [16]: inactive
- outcome [17]: inactive

SMILES: COc1ccc(CN2CCCC(C(=O)c3sccc3C)C2)cc1O (stereo not drawn)
- outcome [1]: inactive
- outcome [2]: inactive
- outcome [3]: inactive
- outcome [4]: inactive
- inhibition [5]: 90% (active)
- outcome [6]: inactive
- outcome [7]: inactive
- outcome [8]: inactive
- outcome [10]: inactive
- outcome [11]: inactive
- outcome [12]: inactive
- outcome [13]: inactive
- inhibition [14]: 21.3% (active)
- outcome [15]: inactive
- outcome [16]: inactive
- outcome [17]: inactive

SMILES: Cn1c(N2CCNCC2)nc2ccccc21
- activation [1]: 117% (active)
- activation [2]: 92% (active)
- outcome [3]: inactive
- outcome [4]: inactive
- outcome [5]: inactive
- outcome [6]: inactive
- outcome [8]: inactive
- outcome [9]: inactive
- outcome [10]: inactive
- activation [11]: 31.5% (active)
- outcome [12]: inactive
- activation [13]: 34.7% (active)
- outcome [14]: inactive
- outcome [15]: inactive
- outcome [16]: inactive
- outcome [17]: inactive

SMILES: CN(C)C=C1C(=O)N(C2CCCCC2)C(=O)N(C2CCCCC2)C1=O
- activation [1]: 83% (active)
- outcome [2]: inactive
- outcome [3]: inactive
- outcome [4]: inactive
- outcome [5]: inactive
- outcome [6]: inactive
- outcome [8]: inactive
- outcome [9]: inactive
- outcome [10]: inactive [setting not given]
- outcome [11]: inactive
- outcome [12]: inactive [setting not given]
- activation [13]: 124% (active)
- outcome [14]: inactive [setting not given]
- outcome [15]: inactive [setting not given]
- activation [16]: 39.4% (active)
- outcome [17]: inactive [setting not given]

SMILES: CCC(=O)OC1(c2cccc(C)c2)CC(C)N(C)CC1C (stereo not drawn)
- activation [1]: 79% (active)
- outcome [2]: inactive
- outcome [3]: inactive
- outcome [4]: inactive
- outcome [5]: inactive
- outcome [6]: inactive
- outcome [8]: inactive
- outcome [9]: inactive
- outcome [10]: inactive [setting not given]
- activation [11]: 74.5% (active)
- outcome [12]: inactive [setting not given]
- outcome [13]: inactive
- outcome [14]: inactive [setting not given]
- outcome [15]: inactive [setting not given]
- outcome [16]: inactive
- outcome [17]: inactive [setting not given]

SMILES: CCOC(=O)c1cc(C)n(CCc2cnc[nH]2)c1C
- activation [1]: 143% (active)
- activation [2]: 89% (active)
- outcome [3]: inactive
- outcome [4]: inactive
- outcome [5]: inactive
- outcome [6]: inactive
- outcome [8]: inactive
- outcome [9]: inactive
- outcome [10]: inactive
- activation [11]: 26% (active)
- outcome [12]: inactive
- activation [13]: 76% (active)
- outcome [14]: inactive
- outcome [15]: inactive
- outcome [16]: inactive
- outcome [17]: inactive

SMILES: O=[N+]([O-])c1ccc(N2CCNCC2)c(Cl)c1
- outcome [1]: inactive
- outcome [2]: inactive
- potentiation [3]: 26% (active)
- potentiation [4]: 28% (active)
- outcome [5]: inactive
- outcome [6]: inactive
- outcome [8]: inactive
- outcome [9]: inactive
- outcome [10]: inactive
- outcome [11]: inactive
- outcome [12]: inactive
- activation [13]: 5.58% (active)
- outcome [14]: inactive
- outcome [15]: inactive
- outcome [16]: inactive
- outcome [17]: inactive
